From PubChem
An excerpt weighted towards active compounds, which were near 21% of everything screened.
Pf growth 48h: Primary qHTS for delayed death inhibitors of the malarial parasite plastid, 48 hour incubation; Potency, µM (titrated, usually from 28.7 µM), without a hit: top-dose activity change, negative = inhibition, hits mostly inhibitors; hit rate 5.9% among 310,000; P. falciparum luciferase growth in erythrocytes, 48 h; AID 504832, 2011; further: potency means the concentration at half of the fitted maximal effect; on the % scale 0 is the no-effect control and ±100 the full control effect
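Cell-based growth assay: transgenic P. falciparum expressing firefly luciferase, cultured in red cells within RPMI 1640 containing 0.5% w/v Albumax, 24 mM bicarbonate and gentamycin. A drop in luciferase activity indicates inhibition.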
NS1 function inh: qHTS Assay for Inhibitors of Influenza NS1 Protein Function; hit rate 0.4% among 270,000; Potency, µM (highest dose often 46.1 µM), for the others: top-dose activity, positive = more growth; calls by dose curve; further: potency means the concentration at half of the fitted maximal effect; actives are rising curves; nearly all actives have a fitted effect of over 50% in size
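Read-out: OD600 growth recovery of NS1-expressing budding yeast. Cells grown overnight at 30C in -URA glucose medium, washed, resuspended and diluted 1:100 in 2% galactose assay medium, pH 6.0. Same strain lacking NS1 served as positive control.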
Shiga toxin inh: A qHTS for Small Molecule Inhibitors of Shiga Toxin; Vero cells, Shiga toxin protein synthesis inhibition reporter; inhibition, % at 38.7 µM; hit rate 9.2% among 290,000; AID 2315, 2010; in the data active means inhibition mostly above about 28%, no sharp cut-off; inactive means mostly below about 43%; further: 0% is about no effect
Cycloheximide cs: Cycloheximide Counterscreen for Small Molecule Inhibitors of Shiga Toxin. hit rate 12% among 300,000. max response, %. AID 2314, 2010. cell reporter, cycloheximide protein synthesis inhibition counterscreen; in the data active means max response mostly above about 13%, no sharp cut-off; inactive means mostly below about 14%; further: read at 38.3 µM for the half of the compounds with a filed dose; 0% is about no effect
Pf growth 96h: Primary qHTS for delayed death inhibitors of the malarial parasite plastid, 96 hour incubation; hit rate 6.9% among 320,000; Potency, µM (series often up to 28.7 µM), for inactives: at the highest dose activity change, negative = inhibition, most hits filed as inhibitors; P. falciparum luciferase reporter growth, 96 h; further: potency means the concentration at half of the fitted maximal effect; on the % scale 0 is the no-effect control and ±100 the full control effect
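Compounds incubated with erythrocytes infected by luciferase-expressing P. falciparum (2% hematocrit, 0.05% parasitemia final) for 96 hours, 37 C in 5% CO2. Growth inhibition scored as decreased luciferase luminescence.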
Active calls of the source: *; i = inactive; ? = inconclusive; . = not tested or not shown; + = active, no number; [ ] = remark or other dose. Unless noted, the call rests on the fitted dose curve; in most records, active means well fitted inhibition curve with a large enough effect; inconclusive means small, poorly fitted or top-dose-only effect, or another doubt; inactive means no such curve, though single readings can be large or run the other way.

SMILES	Pf growth 48h	NS1 function inh	Shiga toxin inh	Cycloheximide cs	Pf growth 96h
COc1ccc(-c2ccnc(SCC(=O)c3ccc(OC)c(OC)c3)n2)cc1	21%	-4%	-15	-1	17%
CN(C)CCCn1c2c(c(SCC(=O)Nc3ccc4c(c3)OCO4)nc1=O)CCC2	4%	.	.	.	-5%
Cc1ccc(NC2=CC(=O)CC(c3ccccc3)C2)cc1 (stereo not given)	?	-3%	-2	-2	?
CCN(CC)CCN1C(=O)c2ccccc2NC1c1cccc(F)c1 (stereo not given)	?	-5%	6	-2	.
CCOc1ccc(OCc2ccc(C(=O)N3CCCC3)o2)cc1	-7%	-55%	54*	24*	63%
CCOc1cccc2c1OC(c1cc(OC)c(OC)c(OC)c1)N1N=C(c3ccc(C)o3)CC21 (stereo not given)	-42%	-7%	21	39*	-47%
O=C(O)c1ccc2c(=O)n3c(nc2c1)/C(=C/c1ccc(Cl)cc1Cl)CC3	.	2%	4	-1	?
O=C(Nc1ccccn1)c1cc(-c2cccc(Cl)c2)nc2ccccc12	3.3µM*	12%	17	-2	43%
COc1ccc(Cn2c(N)c(C#N)c3nc4ccccc4nc32)cc1OC	.	19%	-6	-1	?
CCN(CC)C(=S)NC(=O)c1ccc(Cl)cc1Cl	.	-92%	22	-3	-27%
Cn1nccc1C(=O)N/N=C/c1c(O)ccc2ccccc12	2.6µM*	-12%	47*	28*	10µM*
Cc1ccc(S(=O)(=O)Nc2cccc3c2CCCC3)cc1	12%	-21%	-6	1	0%
N=c1c2c(n(Cc3ccc(Cl)cc3Cl)c3c1CCC3)CCCC2	0.19µM*	-4%	-3	-2	.
Cc1ccc(CNC(=O)CN(C(=O)C2(C)CC(=O)N=C3C=CC=CN32)c2ccccc2F)cc1 (stereo not given)	18%	-8%	-7	-4	6%
O=C1CCCN1c1cccc(Br)c1	27%	5%	15	1	-20%
Cn1c2ccccc2c(=O)c2ccc(C#Cc3ccccn3)cc21	?	6%	10	2	10µM*
CC(=O)c1sc2c(c1N)c(=O)[nH]c(=O)n2-c1ccccc1	?	-5%	19	-3	9%
C=CCCc1ccc(C#N)c(SCc2c(C(=O)OCC)c3cc(OC(C)=O)c(Br)cc3n2C)n1	5.2µM*	1%	-3	-3	0%
CCOC(=O)c1ccc(NC2c3ccccc3C(=O)N2c2ccccn2)cc1 (stereo not given)	.	4%	-4	2	10µM*
COc1cccc(NC(=O)Nc2ccccc2C(N)=O)c1	9%	.	35	27*	111%
O=[N+]([O-])c1cccc(-c2ccc(CN3CCN(c4ccccc4)CC3)o2)c1	56%	-17%	.	-2	-1%
CC1=C/C(=N\NC(=O)c2cccs2)CC(C)(C)C1	-12%	.	18	4	?
Cc1cc(C)c(C(=O)N(CCN(C)C)CC2CCCN(Cc3ccccc3F)C2)o1 (stereo not given)	12µM*	8%	-5	-4	?
COCc1[nH]nc2c1C(c1ccsc1)C(C#N)=C(N)O2 (stereo not given)	6%	-9%	32	-3	?
COc1ccc(C2c3[nH]c4ccccc4c3CCN2CCCn2cccn2)c(C)c1C (stereo not given)	?	-3%	-25	0	12µM*
SMILES	Pf growth 48h	NS1 function inh	Shiga toxin inh	Cycloheximide cs	Pf growth 96h
Cc1nn(Cc2noc(C(=O)NCc3ccc4c(c3)OCO4)n2)c(C)c1Br	7%	-13%	23	-3	-10%
O=C(Nc1nc2ccccc2s1)c1ccc(OCC2CCCO2)cc1 (stereo not given)	93%	-3%	82*	18*	0%
CCS(=O)(=O)NCCc1csc(C)n1	12%	2%	40	-2	?
COC(=O)c1c(NC(=O)c2ccco2)sc2c1CC(C)(C)NC2(C)C	-1%	22%	-19	5	17µM*
COC(=O)/N=C(/Cc1ccc(OC)cc1)c1ccc(OC)cc1	31%	-25%	56*	18*	31%
CCc1ccc(C(=O)CN2CCSC2=N)cc1	278%	-19%	71*	83*	344%
N=c1c2c(n(Cc3cccc(Cl)c3)c3c1CCC3)CCCC2	0.26µM*	-4%	9	-3	-107%
CCOC(OCC)c1cn(Cc2ccc(C(=O)c3ccccc3)cc2)nn1	16%	-9%	-10	-4	?
Cc1cccc(C(=O)Nc2nccs2)c1[N+](=O)[O-]	22%	2%	-6	0	?
c1ccc(-n2ncc3c2ncn2cnnc32)cc1	38%	-3%	31	-2	42%
COCC(=O)N1CCC(Oc2ccc(C(=O)NCc3cc(C)no3)cc2)CC1	8%	?	7	-1	4.1µM*
CC(C)C(=O)Nc1ccc(-c2nc3cccnc3o2)cc1	75%	-12%	+	33*	1%
CC(C)(C)c1ccc(/C=C/C(=O)Nc2nncs2)cc1	291%	-2%	56*	63*	15%
COCCNC(=S)NNC(=O)c1ccco1	.	3%	-6	2	-34%
Cc1cc(NC(=O)CCC(=O)N(c2ccccc2)C(C(=O)NC2CCCC2)c2cccs2)no1 (stereo not given)	?	-10%	-11	-2	.
COC(=O)COc1ccc2cc(-c3ccc(OC)cc3)c(=O)oc2c1	102%	1%	-6	2	94%
CCN(CC(=O)NC(=O)NC1CCCCC1)Cc1nc2ccccc2c(=O)[nH]1	-17%	-3%	-6	-4	.
CCOC(=O)C1CCN(Cc2ccccn2)CC1	9%	-1%	-1	-2	10µM*
COc1cc(C=O)ccc1Oc1nc(Nc2ccc(F)cc2F)nc(N2CCOCC2)n1	?	.	-5	-3	-8%
COc1ccc2c(C)c(Cc3ccccc3)c(=O)oc2c1OC	12µM*	-41%	14	1	9%
CC(C)CC(NC(=O)c1ccco1)C(=O)Nc1ccc2c(c1)OCCO2 (stereo not given)	.	-8%	84*	72*	?
Oc1ccc(C=NCC2COc3ccccc3O2)cc1 (stereo not given)	5%	-10%	24	-3	-19%
Cc1ccc(-n2c(Cc3cccn3C)nnc2SCC(=O)Nc2ccc3c(c2)OCO3)cc1	15µM*	14%	-10	-4	?
O=C(c1ccc(N2CCCC2)c([N+](=O)[O-])c1)N1CCN(S(=O)(=O)c2ccccc2)CC1	10µM*	.	.	.	?
O=[N+]([O-])c1cccnc1N1CCN(c2ccccc2F)CC1	i	.	26	18*	37%
CN(C)C(=O)Oc1cccc(-c2cn3cc(Cl)ccc3n2)c1	143%	-11%	58*	43*	213%
Cc1c(Cl)c([N+](=O)[O-])nn1CC(=O)N1CCN(C23CC4CC(CC(C4)C2)C3)CC1	12µM*	0%	-10	0	2%
